Measured values: PubChem BioAssay (NCI)
The panel holds about 79,000 compounds, 15% with a hit somewhere; the sample as a whole holds those more often. Values without a mark were called inactive. The source made the active and inactive calls. Cut-off read from the data, not from the text of the source: active = growth inhibition above about 70%; inactive = the rest.

How the values were obtained:
[1] = NCI Yeast Anticancer Drug Screen. Data for the rad50 strain (AID 155);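 note: 0% = growth of vehicle-only cultures of the same strain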; conditions: S. cerevisiae rad50 strain growth inhibition, stronger effect = higher value
Outline: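 Genetically altered yeast (DNA repair pathway); compound treatment; growth inhibition vs vehicle ctrl.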

[2] = NCI Yeast Anticancer Drug Screen. Data for the mec2-1 strain (AID 157); conditions: S. cerevisiae mec2-1 strain, stronger effect = higher value
Outline: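 Readout is yeast growth inhibition, normalised to vehicle-treated controls, in the mec2-1 strain exposed to compound.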

[3] = NCI Yeast Anticancer Drug Screen. Data for the sgs1 mgt1 strain (AID 161);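 note: 0% = growth of cultures given vehicle only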; conditions: S. cerevisiae sgs1 mgt1 strain, stronger effect = higher value
Outline: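 Compounds are added to genetically altered yeast, and growth is compared with cultures given vehicle alone to give percent inhibition.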

[4] = NCI Yeast Anticancer Drug Screen. Data for the cln2 rad14 strain (AID 165);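 note: 0% = growth equal to vehicle treated cultures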; conditions: S. cerevisiae cln2 rad14 strain, stronger effect = higher value
Outline: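 Relative to vehicle controls, growth inhibition of compound-treated cln2 rad14 yeast was recorded.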

[5] = NCI Yeast Anticancer Drug Screen. Data for the bub3 strain (AID 167); conditions: S. cerevisiae bub3 mutant strain, stronger effect = higher value
Outline: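 Yeast carrying a defined mutation is treated with each compound, and growth is compared with that of vehicle-exposed cells to give inhibition.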

[6] = NCI Yeast Anticancer Drug Screen. Data for the mlh1 rad18 strain (AID 175); conditions: S. cerevisiae mlh1 rad18 strain growth inhibition, stronger effect = higher value
Outline: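 Test agents were incubated with a yeast strain of defined genotype (DNA damage repair defect). Inhibition of growth was derived by comparison with vehicle-exposed cultures.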

[7] = at 5.0 µM (retest, dose inferred, filed as 0.5)
[8] = at 50.0 µM (retest, dose inferred, filed as 5.0)

Row | SMILES | growth inhibition [1, 7] | growth inhibition [1, 8] | growth inhibition ([1]; at 50.0 µM) | growth inhibition [2, 7] | growth inhibition [2, 8] | growth inhibition ([2]; at 50.0 µM) | growth inhibition [3, 7] | growth inhibition [3, 8] | growth inhibition ([3]; at 50.0 µM) | growth inhibition [4, 7] | growth inhibition [4, 8] | growth inhibition ([4]; at 50.0 µM) | growth inhibition [5, 7] | growth inhibition [5, 8] | growth inhibition ([5]; at 50.0 µM) | growth inhibition [6, 7] | growth inhibition [6, 8] | growth inhibition ([6]; at 50.0 µM)
1 | CN(C)C(=S)/N=c1\ssc(=S)n1-c1ccccc1 | 17% | 100% (active) | -13.9% | 39% | 99% (active) | -8.8% | 50% | 100% (active) | -13.1% | 38% | 99% (active) | -17.1% | 46% | 100% (active) | -2.45% | 23% | 99% (active) | 20.7%
2 | CC(CC(C#CCN(C)C)N(C)C)CC(C)(C)C (configuration not stated) | 22% | -9% | -5.3% | 1% | -10% | 15.6% | 3% | 5% | 13.3% | 1% | 24% | -7.5% | 7% | 14% | 41.1% | 6% | -5% | 38.6%
3 | CC(CCC(=O)O)[C@H]1CCC2[C@@H]3CC(O)[C@@H]4CC(O)CC[C@]4(C)C3CC[C@@]21C (some centres not stated) | -5% | 44% | 75.4% (active) | -10% | 58% | 74.5% (active) | 5% | 64% | 77.3% (active) | 14% | 70% (active) | 76.2% (active) | -6% | 84% (active) | 50.5% | -8% | 71% (active) | 67.7%
4 | CC(C)c1ccc2c(c1)CCC1C(C)(CN)CCCC21C (configuration not stated) | 27% | 100% (active) | 99.2% (active) | 0% | 100% (active) | 99.6% (active) | 35% | 100% (active) | 99.5% (active) | -6% | 99% (active) | 98.7% (active) | 10% | 100% (active) | 99.3% (active) | 32% | 100% (active) | 99.1% (active)
5 | Cc1ccc(-c2c3nc(c(-c4ccc(C)cc4)c4ccc([nH]4)c(-c4ccc(C)cc4)c4nc(c(-c5ccncc5)c5ccc2[nH]5)C=C4)C=C3)cc1.Cc1ccc(-c2c3nc(c(-c4ccc(C)cc4)c4ccc([nH]4)c(-c4ccc(C)cc4)c4nc(c(-c5ccncc5)c5ccc2[nH]5)C=C4)C=C3)cc1.O=S(=O)([O-])C(F)(F)F.[Pt+2].c1ccc([PH+](CCC[PH+](c2ccccc2)c2ccccc2)c2ccccc2)cc1 | 19% | 62% | 48.8% | 13% | 42% | 36.8% | 13% | 71% (active) | 50.4% | 3% | 45% | -44.6% | 10% | 63% | 38.8% | 14% | 60% | 68.5%
6 | O=C(O)CCc1ccc2ccccc2c1 | -2% | 48% | 62.8% | 0% | 38% | 51.4% | 1% | 37% | 37.7% | -4% | 32% | 83.2% (active) | -6% | 18% | 53.7% | -4% | 41% | 88.2% (active)
7 | O=S(=O)(Nc1ccccc1C(F)(F)F)c1ccc(F)cc1 | -23% | 49% | 80.6% (active) | 6% | 59% | 46.5% | -11% | 43% | 56.4% | -21% | 69% | 33.4% | -16% | 61% | 35.4% | -13% | 83% (active) | 80.2% (active)
8 | O=C(O)/C(Cl)=C(\Cl)C(=O)Nc1c(Cl)cccc1Cl | -9% | 7% | 19.1% | -3% | -7% | 51.1% | -13% | 6% | 38.2% | 1% | 5% | 36.4% | 3% | 2% | 29.2% | 19% | 2% | 16.1%
9 | Cc1ccc(S(=O)(=O)N2CCN(C)CC2)cc1 | -1% | 12% | 19.4% | -5% | 26% | 4.45% | 4% | 31% | 5.5% | 1% | 16% | -0.55% | 1% | 39% | 40.5% | 13% | 49% | 11.6%
